# High-throughput results: PubChem BioAssay, several laboratories
# Autofluor counter – compound fluorescence in toxin protease inhibitor counterscreen; compound autofluorescence counterscreen, microsphere flow cytometry; stronger effect = higher value; fluorescence intensity (no concentration beside the values); 360,000 tested, 3.1% active; in the data active = fluorescence intensity above about 16000; inconclusive = no clear call, values can overlap the other calls
# Anthrax LF prot – blocks Bacillus anthracis lethal factor protease | P15917 | multiplex microsphere protease cleavage assay, LF | inhibition, % at 10 µM | 360,000 tested, 0.12% active; also: plate controls were buffer without enzyme for full effect and enzyme alone for no effect
# Target sequence (P15917 whole entry, looked up): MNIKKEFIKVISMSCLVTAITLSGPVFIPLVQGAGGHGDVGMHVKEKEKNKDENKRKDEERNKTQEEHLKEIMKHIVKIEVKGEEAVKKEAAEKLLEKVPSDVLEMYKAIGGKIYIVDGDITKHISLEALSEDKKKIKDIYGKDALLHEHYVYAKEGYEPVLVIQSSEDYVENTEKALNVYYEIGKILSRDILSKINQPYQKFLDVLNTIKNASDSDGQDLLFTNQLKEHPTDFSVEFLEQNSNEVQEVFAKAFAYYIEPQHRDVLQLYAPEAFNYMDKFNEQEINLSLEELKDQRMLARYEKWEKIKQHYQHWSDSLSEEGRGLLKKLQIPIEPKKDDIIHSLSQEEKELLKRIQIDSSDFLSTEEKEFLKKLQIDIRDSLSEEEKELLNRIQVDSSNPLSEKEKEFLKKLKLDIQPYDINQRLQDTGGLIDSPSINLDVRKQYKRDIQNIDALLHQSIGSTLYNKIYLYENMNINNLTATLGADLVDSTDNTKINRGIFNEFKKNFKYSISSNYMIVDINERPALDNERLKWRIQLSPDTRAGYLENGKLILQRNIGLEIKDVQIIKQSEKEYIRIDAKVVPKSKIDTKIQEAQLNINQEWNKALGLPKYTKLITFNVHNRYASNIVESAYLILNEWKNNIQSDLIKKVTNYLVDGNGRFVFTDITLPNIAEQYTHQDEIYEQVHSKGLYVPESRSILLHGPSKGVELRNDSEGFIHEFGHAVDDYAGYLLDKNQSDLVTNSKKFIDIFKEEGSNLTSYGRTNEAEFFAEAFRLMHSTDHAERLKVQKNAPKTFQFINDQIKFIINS
# SSB-PriA inh – inhibitors of Klebsiella pneumoniae PriA binding to SSB C-terminal tail; AlphaScreen SSBct-PriA binding, biotinylated peptide; inhibition, % at 33 µM; 430,000 tested, 0.6% active; AID 1272365; in the data active = inhibition mostly above about 37%, no sharp cut-off; inactive = mostly below about 20%;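 also: plate controls were negative control peptide for no effect and reference peptide for full effect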
# BoNT F protease – blocks Botulinum neurotoxin F light chain protease | 360,000 tested, 0.22% active | Multiplex microsphere protease cleavage assay, flow cytometry | AID 588497 | inhibition, % at 10 µM; in the data active = inhibition above about 35%, passing the limit was not always enough; inconclusive = no clear call, values can overlap the other calls; also: plate controls were buffer without enzyme for full effect and enzyme alone for no effect
# BoNT-A LC inh2 – inhibitors of Botulinum neurotoxin A light chain protease. multiplex microsphere protease substrate cleavage, flow cytometry. inhibition, % at 10 µM. 360,000 tested, 0.17% active. AID 588499; also: plate controls were buffer without enzyme for full effect and enzyme alone for no effect
# The depositor's hits bear a star; ? = inconclusive; / = not tested or not shown. Compounds with a hit are over-represented: about 3.1% of the library has one in this group of screens. Rule as the data show it, unless noted: active = inhibition above about 30%; inconclusive = no clear call, values can overlap the other calls; inactive = below that.
SMILES,Autofluor counter,Anthrax LF prot,SSB-PriA inh,BoNT F protease,BoNT-A LC inh2
N#CCSc1n[nH]c2nc3c(c(=O)n12)C1(CCCCC1)Cc1ccccc1-3,5625,-3,-10,1,1
Cc1cc(=O)[nH]c(SCC(=O)N2CCc3ccccc3C2)n1,20691*,0,-5,0,0
O=C(Nc1nccs1)c1ccccc1NS(=O)(=O)c1ccc(F)cc1,/,/,-5,/,/
COc1cccc(NC(=O)NC2CCN(c3ccccn3)C2)c1OC (stereo not given),/,/,-19,/,/
C=CCn1c(=NC(=O)c2ccc(S(=O)(=O)N(CC)c3ccccc3)cc2)sc2cc(C(=O)OCC)ccc21,/,/,3,/,/
CCOC(=O)N1CCC(NC(=O)c2cc(S(=O)(=O)N3CCC4(CC3)OCCO4)ccc2F)CC1,11134,-1,-13,-3,0
O=C(NCCn1cnc2ccsc2c1=O)c1cc(C2CC2)on1,/,/,38*,/,/
Cc1ccc(C(=O)CN(C(=O)c2ccc(Cl)c(Cl)c2)N2C(=O)C3CCCCC3C2=O)cc1C (stereo not given),20975*,0,-10,-3,?
COc1cc(CN2CCCCCC2)cc([N+](=O)[O-])c1O,4743,-6,-12,-8,-5
COc1ccccc1-n1ncc2c(C)nnc(SCC(=O)N3CCc4ccccc43)c21,/,/,-9,/,/
COc1ccc(CNC(=O)CSc2nnc(C)s2)cc1,19126*,0,-7,3,?
CC1CCN(CCCn2c(=S)[nH]c3ccc(N4CCOCC4)cc3c2=O)CC1,22801*,-1,-2,-3,-2
O=C(CN1C(=O)C(=O)c2ccccc21)NC1CCCCC1,21596*,0,-6,4,?
Cn1c(=O)c2c(nc(NCc3ccc4c(c3)OCO4)n2Cc2ccc(F)cc2)n(C)c1=O,18743*,-6,-2,12,8
COc1ccc(-c2cc(=O)n(CC(=O)Nc3ccc(F)c(F)c3)cn2)cc1,/,/,-2,/,/
O=C(Nc1ccc2nc(-c3ccco3)c(-c3ccco3)nc2c1)N1CCN(c2ccccn2)CC1,5771,20,3,15,41*
O=C(c1cc2ccccc2o1)N1CCS[C@H]1c1cccc(F)c1,/,/,-7,/,/
O=C(Nc1nc(-c2ccccn2)cs1)c1ccc(S(=O)(=O)N2CCOCC2)cc1,/,/,114*,/,/
O=C(NCCCn1cccc1)c1cc(C(F)(F)F)cc(C(F)(F)F)c1,/,/,-6,/,/
CC(C)(C)c1ccc(S(=O)(=O)NCC(=O)NCc2cncc(-c3cccs3)c2)cc1,/,/,-11,/,/
COc1ccc(CC(=O)Nc2c3c(nn2-c2cccc(C)c2C)CS(=O)(=O)C3)cc1,22126*,1,-9,1,1
CCOC(=O)NC1(NCC(C)C)Oc2ccccc2O1,16411*,-6,-18,0,0
O=C(c1ccccc1)c1ccc(C(=O)O)c(C(=O)O)c1,4930,-2,-9,1,0
Cc1cc(C(=O)Nc2nnc(C3CCCCC3)s2)cs1,23418*,-4,-19,-4,?
Cc1ccc(NC(=O)c2cc(C)on2)cc1,20978*,1,-19,4,6
SMILES,Autofluor counter,Anthrax LF prot,SSB-PriA inh,BoNT F protease,BoNT-A LC inh2
COC(=O)C1=C(C)NC2=C(C(=O)CC(C)(C)C2)C1c1cccc(C)n1 (stereo not given),23176*,0,-15,-1,0
COc1ccc(-c2cn3cc(C)ccc3n2)cc1OC,3641,1,-13,8,0
CC(=O)c1cccc(NC(=O)CSCc2ccc(Br)cc2)c1,10073,-3,-18,-2,-1
COc1cc(C(=O)O)ccc1OCc1c(C)noc1C,21283*,0,3,-2,-1
CCOc1cc(C=NNC(=O)c2ccncc2)ccc1OC(=O)c1ccccc1,/,/,-29,/,/
O=C(OC1CCN(c2ncc(C(F)(F)F)cc2Cl)CC1)c1ccccc1,22198*,-3,-17,0,1
O=[N+]([O-])c1cc(-n2cccc2)ccc1N1CCOCC1,4833,-3,47*,-2,-1
O=C(c1cc2ccccc2o1)N1CCC(CNS(=O)(=O)c2ccc3c(c2)CCO3)CC1,/,/,-4,/,/
O=C(NN=Cc1c(O)ccc2ccccc12)c1ccc(CO)nc1,/,/,10,/,/
COc1ccc([C@@H]2C[C@H]3CN(Cc4ccccc4OC)C(=O)[C@]34CCCN24)cc1C,19989*,8,9,32,-4
CCCc1nc2ccccc2n1CC,/,/,-21,/,/
Cc1cc2ncc(NC(=O)c3cnc4ccccc4n3)cn2n1,/,/,-12,/,/
CCCN1CCCc2cc(CCNS(=O)(=O)c3ccc(Br)cc3)ccc21,/,/,52*,/,/
O=C(CN1C(=O)NC2(CCOc3ccccc32)C1=O)Nc1nc(-c2ccccn2)cs1 (stereo not given),/,/,111*,/,/
C=CCNC(=O)c1cccc(Br)c1,23849*,-1,-12,-4,-3
Cn1c(=O)c2[nH]c(CNc3ccc(C(=O)O)cc3)nc2n(C)c1=O,3551,4,72*,4,0
COc1ccc(CC(NC(C)=O)C(=O)N2CCN(C(=O)Nc3ccc(Cl)cc3)CC2)cc1OC (stereo not given),22516*,-8,-6,-1,1
CCOC(=O)CCCCC(=O)c1[nH]c(=O)[nH]c1CSc1nc(-c2ccccc2)c(C#N)c(=O)[nH]1,5259,-6,1,15,4
CCCn1c(SCC(=O)Nc2ccccc2C(=O)OC)nc2c1c(=O)n(C)c(=O)n2C,20496*,2,-10,-1,-2
Cc1ccc2c(c1)CCCN2C(=O)CCCSc1ccc(NC(=O)c2ccco2)nn1,/,/,-4,/,/
Cc1cc2cc(CNC(=O)c3cccc4ccccc34)ccc2n1C,/,/,27,/,/
CNC(=O)CSc1nc2ccccc2c(=O)n1C1CCCCC1,3437,-2,-23,?,-1
Cc1c(C(=O)N2CCN(c3ccccc3F)CC2)sc2nc(-c3ccccc3)cn12,21586*,-8,-3,0,?
CS(=O)(=O)N1N=C(c2cccs2)CC1c1ccc2nccnc2c1 (stereo not given),/,/,62*,/,/
CCc1ccccc1N(CC(=O)NCc1ccc(OC)cc1)C(=O)CCC(=O)Nc1ccccn1,5288,4,-5,-3,-2
SMILES,Autofluor counter,Anthrax LF prot,SSB-PriA inh,BoNT F protease,BoNT-A LC inh2
CCCCNC(=S)NNC(=O)C12CC3CC(CC(C3)C1)C2,2326,-3,4,-7,0
O=C(Nc1ccccc1F)c1cc2nc(C(F)F)cc(C(F)F)n2n1,21540*,-2,-8,-7,-6
O=C(c1cccs1)N(Cc1ccco1)C1CCS(=O)(=O)C1 (stereo not given),22695*,1,1,5,3
Cc1ccc(N=Cc2ccc(O)cc2O)cc1F,21566*,1,-6,2,?
O=C(Cc1csc(Nc2cccc(Cl)c2)n1)NCCc1c[nH]c2ccccc12,/,/,36*,/,/
c1ccc(Cc2nnc3sc(-c4cccs4)nn23)cc1,7931,3,-14,7,1
COc1cc(OC)cc(C(=O)NC(=S)Nc2ccc(Cl)c(C(=O)O)c2)c1,24431*,0,1,-2,-2
O=C(CCNS(=O)(=O)c1ccc(Br)cc1)NCc1ccc2c(c1)OCO2,24584*,-1,-4,-3,-2
O=C1CCC(C(=O)Nc2nc3c(s2)CCCC3)N1 (stereo not given),/,/,8,/,/
COc1ccc(CC(=O)NCCc2ccc3c(c2)CCCN3C)cc1,/,/,9,/,/
